From PubChem
rCAG binder – molecules binding r(CAG) RNA repeats | inhibition, % at 3 µM | hit rate 1.3% among 370,000 | r(CAG) RNA repeat, TO-PRO-1 dye displacement fluorescence;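 active means inhibition above the plate cutoff, the mean of all test compounds on that plate plus 3 SD, cut at about 35% in these data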;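 further: 0% = DMSO alone and 100% = 100 µM mitoxantrone as full dye displacement; higher means more dye released from RNA so lower well fluorescence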
DNMT1 inh – inhibitors of human DNMT1; P26358; DNMT1 molecular beacon, Hinp1I cleavage, fluorescence; inhibition (reported as % activation of signal), % at 10 µM; hit rate 0.83% among 360,000; in the data active means inhibition above about 50%
PG9 Ab binder – PG9 antibody binding by small molecule; hit rate 0.43% among 360,000; inhibition, % at 6.7 µM; AID 624416; TR-FRET gp120-PG9 antibody binding; in the data active means inhibition above about 8.5%
UHRF1 binding – UHRF1 methyl-DNA binding inhibition; Q96T88; UHRF1 binding to methylated oligo, TR-FRET; inhibition, % at 4.4 µM; hit rate 0.75% among 370,000; AID 687016; in the data active means inhibition above about 21%;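 further: UHRF1 SRA domain binding a hemimethylated CpG hairpin DNA probe; 0% = median of test compound wells and 100% = reference inhibitor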
Target sequence (Q96T88 whole entry, looked up, the tested form may be a part): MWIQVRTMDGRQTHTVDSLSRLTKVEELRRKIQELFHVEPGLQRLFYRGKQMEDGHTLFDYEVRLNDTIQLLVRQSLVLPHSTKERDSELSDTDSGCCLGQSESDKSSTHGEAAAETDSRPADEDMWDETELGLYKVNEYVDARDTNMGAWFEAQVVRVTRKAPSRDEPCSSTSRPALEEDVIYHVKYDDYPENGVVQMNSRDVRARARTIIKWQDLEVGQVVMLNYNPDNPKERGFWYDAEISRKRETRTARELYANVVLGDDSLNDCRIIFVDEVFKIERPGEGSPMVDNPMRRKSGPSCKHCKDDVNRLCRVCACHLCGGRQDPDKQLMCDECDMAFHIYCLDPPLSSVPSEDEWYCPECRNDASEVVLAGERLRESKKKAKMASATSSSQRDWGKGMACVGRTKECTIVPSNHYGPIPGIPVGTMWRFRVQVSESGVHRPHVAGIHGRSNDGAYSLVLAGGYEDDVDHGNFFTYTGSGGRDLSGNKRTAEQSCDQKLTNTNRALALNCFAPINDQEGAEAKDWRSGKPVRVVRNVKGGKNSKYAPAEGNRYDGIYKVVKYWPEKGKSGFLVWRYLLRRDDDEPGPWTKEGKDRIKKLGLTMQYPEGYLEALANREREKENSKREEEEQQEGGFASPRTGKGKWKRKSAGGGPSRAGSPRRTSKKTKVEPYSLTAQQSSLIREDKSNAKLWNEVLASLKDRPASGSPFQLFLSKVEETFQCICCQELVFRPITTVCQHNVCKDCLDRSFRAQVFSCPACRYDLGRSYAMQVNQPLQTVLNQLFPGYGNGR
MBD2 inh – inhibitors of human MBD2 binding to methylated oligonucleotide | Q9UBB5 | TR-FRET | inhibition, % at 4.4 µM | hit rate 0.31% among 370,000 | AID 686964; in the data active means inhibition above about 13%
LEDGF integ inh – blocks HIV-1 LEDGF/p75-dependent DNA integration; AID 743269; hit rate 0.64% among 370,000; inhibition, % at 3.7 µM; TR-FRET IN-LEDGF/p75 DNA integration, Eu/Cy5;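 active means inhibition above the screen-wide mean plus 3 SD, cut at about 13% in these data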;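 further: signal is the Cy5 over europium emission ratio at 671 and 618 nm; 0% = plate median of compound wells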
rCAG bind conf – r(CAG) RNA repeat binding, confirmation. shares compounds with rCAG binder. TO-PRO-1 dye displacement fluorescence. inhibition, % at 3 µM. hit rate 70% among 4,300. AID 652065;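 active means inhibition above a per-plate cutoff, the mean inhibition of sample wells plus 3 SD, cut at about 35% in these data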;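 further: loss of TO-PRO-1 fluorescence as compound displaces dye from 1x1 AA loop RNA; 0% = DMSO only wells and 100% = 100 µM mitoxantrone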
dCAG dye counter – disrupts DNA CAG TO-PRO-1 complex, flagging rCAG hits. shares compounds with rCAG binder. d(CAG) DNA oligo TO-PRO-1 dye displacement, fluorescence. inhibition, % at 3 µM. hit rate 94% among 4,300. AID 652068;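 active means inhibition above its plate's cutoff, the mean test-well inhibition plus 3 SD, cut at about 4.8% in these data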;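 further: 0% = DNA dye mix with DMSO and 100% = 100 µM mitoxantrone; hits displace the dye from DNA and so lower well fluorescence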
dCAG dye DR – disrupts DNA CAG TO-PRO-1 complex in dose response; shares compounds with rCAG binder; DNA CAG/GTC duplex TO-PRO-1 dye displacement fluorescence; IC50, µM; hit rate 20% among 250; AID 686960; in the data active means IC50 below about 10 µM
The depositor's hits bear a star. Only some compounds are listed: those with a hit (about 3.5% of all), similar ones and a draw of the others.

What do the screens show for `CC(COc1cccc(C#N)c1)CN1CCC(C(O)(c2ccccc2)c2ccccc2)CC1` (stereo unspecified)?
rCAG binder: 0; UHRF1 binding: 4; MBD2 inh: -1; LEDGF integ inh: 8

Results for CCc1nc(N)nc(N)c1-c1ccc(N(C)Cc2ccccc2)c([N+](=O)[O-])c1 ?
rCAG binder: -1; DNMT1 inh: -10; PG9 Ab binder: 2; UHRF1 binding: 1; MBD2 inh: 0; LEDGF integ inh: -1

Results for C=CCc1cc(/C=C2/NC(=O)N(CC)C2=O)cc(OCC)c1OCc1ccc(C(=O)O)cc1 ?
rCAG binder: 43*; DNMT1 inh: 10; PG9 Ab binder: -1; UHRF1 binding: 8; MBD2 inh: 1; LEDGF integ inh: -1; rCAG bind conf: 41*; dCAG dye counter: 10*

Results for O=[N+]([O-])c1ccc(O)c(/C=N/NC(=S)Nc2ccc(Cl)cc2Cl)c1 ?
rCAG binder: 46*; DNMT1 inh: -22; PG9 Ab binder: 0; UHRF1 binding: -1; MBD2 inh: 6; LEDGF integ inh: 2; rCAG bind conf: 89*; dCAG dye counter: 64*

What do the screens show for `O=C(Nc1ccccc1)c1ccccc1NC(=O)c1ccccc1[N+](=O)[O-]`?
rCAG binder: 1; DNMT1 inh: -1; PG9 Ab binder: 3; UHRF1 binding: -1; MBD2 inh: 3; LEDGF integ inh: -1

How did COc1ccc(C(=O)C2CCCN(C(=O)c3csc(SC)n3)C2)cc1F (stereo unspecified) do in these assays?
rCAG binder: -1; DNMT1 inh: 3; PG9 Ab binder: 0; UHRF1 binding: 0; MBD2 inh: 0; LEDGF integ inh: -3

What do the screens show for `CCC(C)(C)c1ccc(Oc2cccc(C(=O)O)c2)cc1`?
rCAG binder: 39*; DNMT1 inh: 0; PG9 Ab binder: -1; UHRF1 binding: 1; MBD2 inh: 3; LEDGF integ inh: -7; rCAG bind conf: 29; dCAG dye counter: 3

Results for CCOc1ccc(C=Nn2c(-c3cccc(OC(C)C)c3)n[nH]c2=S)cc1 ?
rCAG binder: 44*; UHRF1 binding: 1; MBD2 inh: 1; LEDGF integ inh: -2; rCAG bind conf: 46*; dCAG dye counter: 11*

Results for O=C(O)/C=C/c1cn(-c2ccccc2)nc1-c1ccccc1 ?
rCAG binder: 18; DNMT1 inh: -4; PG9 Ab binder: -1; UHRF1 binding: 3; MBD2 inh: 8; LEDGF integ inh: 1

Results for COCC(=O)N1CCC(Oc2ccc(C(=O)N3CCCCCCC3)cc2)CC1 ?
rCAG binder: -9; DNMT1 inh: 1; PG9 Ab binder: -2; UHRF1 binding: 8; MBD2 inh: 2; LEDGF integ inh: -1

How did O=C(O)c1cc(S(=O)(=O)Nc2cc(Cl)ccc2Oc2ccccc2)ccc1O do in these assays?
rCAG binder: 72*; DNMT1 inh: -18; PG9 Ab binder: 0; UHRF1 binding: -1; MBD2 inh: -1; LEDGF integ inh: 3; rCAG bind conf: 67*; dCAG dye counter: 31*

What do the screens show for `N#CC(C(=S)Nc1ccccc1)c1nc2ccccc2[nH]1` (stereo unspecified)?
rCAG binder: 65*; DNMT1 inh: -13; PG9 Ab binder: -1; UHRF1 binding: -5; MBD2 inh: 2; LEDGF integ inh: -2; rCAG bind conf: 46*; dCAG dye counter: 16*

Results for Cc1ccc(NC(=O)c2cc(-c3cc(F)ccc3OCC3CCCO3)n[nH]2)cc1NS(C)(=O)=O (stereo unspecified) ?
rCAG binder: 4; DNMT1 inh: 2; PG9 Ab binder: 1; UHRF1 binding: 0; MBD2 inh: 3; LEDGF integ inh: 0

Results for CC(C)(C)c1ccc(S(=O)(=O)NC(=O)C2(C)CCN2C(=O)CC2CCCC2)cc1 (stereo unspecified) ?
rCAG binder: 37*; DNMT1 inh: 3; PG9 Ab binder: 0; UHRF1 binding: 0; MBD2 inh: -1; LEDGF integ inh: 5; rCAG bind conf: 22; dCAG dye counter: 3

Results for N#Cc1c(-c2ccccc2)nc(SCC(=O)Nc2ccccc2F)[nH]c1=O ?
rCAG binder: 44*; DNMT1 inh: -6; PG9 Ab binder: 3; UHRF1 binding: 2; MBD2 inh: 1; LEDGF integ inh: -6; rCAG bind conf: 32; dCAG dye counter: 8.2*

How did Cc1ccc(S(=O)(=O)Nc2ccccc2C(=O)N2CCN(C)CC2)cc1 do in these assays?
rCAG binder: -1; DNMT1 inh: 2; PG9 Ab binder: -1; UHRF1 binding: 18; MBD2 inh: 2; LEDGF integ inh: 0

Results for O=C(Nc1ccc(S(=O)(=O)Nc2cnc3ccccc3n2)cc1)c1cc(F)c(F)cc1Cl ?
rCAG binder: 40*; DNMT1 inh: -1; PG9 Ab binder: -2; UHRF1 binding: 0; MBD2 inh: -4; LEDGF integ inh: -1; rCAG bind conf: 28; dCAG dye counter: 4

How did COCCCNC(=O)C(C)N1c2cccc3cccc(c23)S1(=O)=O (stereo unspecified) do in these assays?
rCAG binder: 3; DNMT1 inh: -3; PG9 Ab binder: -1; UHRF1 binding: -2; MBD2 inh: 1; LEDGF integ inh: 4

How did CC(Oc1ccccc1)C(=O)Nc1ccc(S(=O)(=O)Nc2nccs2)cc1 (stereo unspecified) do in these assays?
rCAG binder: 10; DNMT1 inh: 1; PG9 Ab binder: 1; UHRF1 binding: 2; MBD2 inh: 1; LEDGF integ inh: -2

How did COc1ccc([C@@H]2CC=C(C(=O)O)[C@H](c3ccc(C(C)(C)C)cc3)N2S(=O)(=O)c2ccc(C)cc2)cc1OC do in these assays?
rCAG binder: 67*; DNMT1 inh: 3; PG9 Ab binder: 2; UHRF1 binding: 6; MBD2 inh: -2; LEDGF integ inh: 3; rCAG bind conf: 66*; dCAG dye counter: 28*

What do the screens show for `C[C@H]1[C@@H](NC(=O)Cc2ccsc2)CC[C@@]23CCCN2C(=O)CCC[C@@H]13`?
UHRF1 binding: 1; MBD2 inh: 1; LEDGF integ inh: 1

What do the screens show for `CC(C)(C)OC(=O)C[C@H]1C/C=C\C[C@@H](CC(=O)N[C@H](CO)Cc2ccccc2)C(=O)NC[C@H](c2ccccc2)OC1=O`?
rCAG binder: -9; DNMT1 inh: 7; PG9 Ab binder: -2; UHRF1 binding: -8; MBD2 inh: 1; LEDGF integ inh: 1
